In PubChem BioAssay (EPA / NIEHS):
Several values for one entry are separate records, joined by “and”; a condition that tells them apart may be missing. Equal entries are not always repeated. Records with an inconclusive call do not appear. Some compounds were tested as several samples or in several runs, with calls that do not always agree. Activity calls are given as the source filed them. The calls were made as follows, unless noted: active = hit-call score of the fitted dose curve at least 0.9, where 1 is the maximum; inactive = score below 0.9.

Legend:
[1] = read-out: Plasminogen activator inhibitor-1 (PAI1), SERPINE1 (gene 5054); test: BSK_CASM3C_PAI1: BioMAP Diversity Plus: CASM3C Assay for Plasminogen activator inhibitor-1 (PAI1) Biomarker Activity (AID 2284284); details: primary human coronary artery smooth muscle cells;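 also: PAI-1 protein level measured by ELISA 24 h after dosing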
[2] = read-out: Monocyte Chemoattractant Protein-1 (MCP1), CCL2 (gene 6347); test: BSK_hDFCGF_MCP1: BioMAP Diversity Plus: hDFCGF Assay for Monocyte Chemoattractant Protein-1 (MCP1) Biomarker Activity (AID 2284285); details: primary human foreskin fibroblasts
Outline: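 Human foreskin fibroblasts (hDFCGF system) were exposed to compound and secreted MCP-1 was measured by ELISA after 24 hours. Activity was fitted relative to DMSO. Cytotoxicity was checked by SRB total-protein staining in parallel cultures.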

[3] = read-out: Vascular cell adhesion molecule 1 (VCAM1), VCAM1 (gene 7412); test: BSK_IMphg_VCAM1: BioMAP Diversity Plus: IMphg Assay for Vascular cell adhesion molecule 1 (VCAM1) Biomarker Activity (AID 2284286); details: primary human endothelial cells with macrophages
Outline: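 Human venular endothelial cells co-cultured with macrophages; VCAM-1 quantified by ELISA 24 h after dosing, fitted in the positive direction against DMSO. Cytotoxicity was checked in parallel cultures by SRB total-protein staining (0.1% SRB after 10% TCA fixation, 560 nm).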

[4] = read-out: Intercellular Adhesion Molecule 1 (ICAM1), ICAM1 (gene 3383); test: BSK_hDFCGF_ICAM1: BioMAP Diversity Plus: hDFCGF Assay for Intercellular Adhesion Molecule 1 (ICAM1) Biomarker Activity (AID 2284287); details: primary human foreskin fibroblasts
Outline: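 Primary human foreskin fibroblasts (hDFCGF system) dosed with chemical; ICAM-1 quantified by ELISA at 24 h relative to DMSO. Parallel SRB total-protein staining to assess overt cytotoxicity.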

[5] = read-out: CD40, CD40 (gene 958); test: BSK_IMphg_CD40: BioMAP Diversity Plus: IMphg Assay for CD40 Biomarker Activity (AID 2284288); details: primary human endothelial cells with macrophages
Outline: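 Venular endothelial cells co-cultured with macrophages (human primary), CD40 measured by ELISA 24 h after dosing. Positive-direction fit vs DMSO baseline; cytotoxicity tracked by SRB total-protein staining in parallel cultures.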

[6] = read-out: TIMP metallopeptidase inhibitor 2 (TIMP2), TIMP2 (gene 7077); test: BSK_hDFCGF_TIMP2: BioMAP Diversity Plus: hDFCGF Assay for TIMP metallopeptidase inhibitor 2 (TIMP2) Biomarker Activity (AID 2284289); details: primary human foreskin fibroblasts
Outline: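 Primary human foreskin fibroblasts in the hDFCGF system, dosed for 24 h; TIMP-2 level measured by ELISA, fitted in the positive direction against DMSO; cytotoxicity checked in parallel by sulforhodamine B total protein staining.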

[7] = read-out: Interleukin-1 alpha (IL1a), IL1A (gene 3552); test: BSK_IMphg_IL1a: BioMAP Diversity Plus: IMphg Assay for Interleukin-1 alpha (IL1a) Biomarker Activity (AID 2284290); details: primary human endothelial cells with macrophages
Outline: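 Human venular endothelial cells co-cultured with macrophages, IMphg system. IL-1α is measured by ELISA 24 h after dosing and fitted in the positive direction against DMSO. Cytotoxicity is assessed by SRB staining of parallel cultures.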

[8] = read-out: E-selectin (Homo sapiens) (UniProt P16581); test: BSK_IMphg_ESelectin: BioMAP Diversity Plus: IMphg Assay for Eselectin Biomarker Activity (AID 2284291); details: primary human endothelial cells with macrophages
Outline: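 Human venular endothelial cell–macrophage co-culture, E-selectin measured by ELISA 24 h after chemical dosing. Signal fitted in the positive direction against DMSO as negative control and baseline.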

[9] = BSK_IMphg_SRB: Viability Assessment in the BioMAP Diversity Plus: IMphg Assay (AID 2284292); details: primary human endothelial cells with macrophages;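 also: measured one day after compound addition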
Outline: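 Human venular endothelial cells with macrophages, 24 h after chemical dosing; total protein by 0.1% SRB staining after 10% TCA fixation, read at 560 nm. Positive-direction fitting versus DMSO baseline.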

[10] = read-out: Macrophage colony-stimulating factor (MCSF), CSF1 (gene 1435); test: BSK_IMphg_MCSF: BioMAP Diversity Plus: IMphg Assay for Macrophage colony-stimulating factor (MCSF) Biomarker Activity (AID 2284293); details: primary human endothelial cells with macrophages
Outline: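 Co-culture of human venular endothelial cells and macrophages, 24 hours of chemical exposure. M-CSF quantified by ELISA, with parallel SRB total-protein staining for cytotoxicity; activity fitted relative to DMSO.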

[11] = read-out: Interleukin-10 (IL10), IL10 (gene 3586); test: BSK_IMphg_IL10: BioMAP Diversity Plus: IMphg Assay for Interleukin-10 (IL10) Biomarker Activity (AID 2284294); details: primary human endothelial cells with macrophages
Outline: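 Human venular endothelial cells cocultured with macrophages, dosed 24 h; IL-10 measured by ELISA, activity relative to DMSO. Cytotoxicity assessed in parallel cultures by sulforhodamine B total-protein staining.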

[12] = BSK_IMphg_SRB.Mphg: Macrophage Viability Assessment in the BioMAP Diversity Plus: IMphg Assay (AID 2284295); details: primary human endothelial cells with macrophages
Outline: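 Venular endothelial cells co-cultured with macrophages, read 24 h after dosing. Total protein measured by 0.1% SRB staining after 10% TCA fixation, absorbance at 560 nm. Fitted in positive direction against DMSO baseline.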

[13] = read-out: Thrombomodulin, THBD (gene 7056); test: BSK_LPS_Thrombomodulin: BioMAP Diversity Plus: LPS Assay for Thrombomodulin Biomarker Activity (AID 2284296); details: primary human HUVEC with PBMC
Outline: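 Human umbilical vein endothelial cells co-cultured with PBMC and stimulated with LPS; cell-surface thrombomodulin measured by ELISA 24 hours after compound. Gain or loss versus DMSO; cytotoxicity checked by SRB staining in parallel cultures.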

[14] = read-out: CD69, CD69 (gene 969); test: BSK_LPS_CD69: BioMAP Diversity Plus: LPS Assay for CD69 Biomarker Activity (AID 2284303); details: primary human HUVEC with PBMC
Outline: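 Human umbilical vein endothelial cells co-cultured with PBMC under LPS stimulation, chemical exposure 24 h; cell-surface CD69 measured by ELISA and fitted in the positive direction versus DMSO.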

[15] = tested on: TTR (gene 7276); test: CCTE_GLTED_hTTR_0.5uM: CCTE's human Transthyretin (hTTR) Inhibition Assay, with 0.5uM TTR, Great Lakes Toxicology and Ecology Division (GLTED) Lab (AID 2284320)
Outline: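 Cell-free displacement assay in which human TTR at 0.5 uM was incubated with test chemical for 2 h. Displacement of the ANSA probe was read by fluorescence at 380 nm excitation/475 nm emission. Loss of signal was fitted in the positive direction versus DMSO.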

[16] = CCTE_Deisenroth_5AR_NBTE_donor: CCTE's 5alpha-reductase NanoBRET Target Engagement Assay […], Deisenroth Lab (AID 2284319); details: actives raise or lower the signal
Outline: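 SRD5A2-NanoLuc, HEK293T, 20 h expression. Chemical 10 nM - 29.9 uM, 8 conc, duplicate; 3 h preincubation + 2 h testosterone tracer. Nano-Glo substrate plus extracellular NanoLuc inhibitor; donor lum 460 nm. DMSO baseline, bidirectional fit.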

[17] = CCTE_Deisenroth_5AR_NBTE_acceptor: CCTE's 5alpha-reductase NanoBRET Target Engagement Assay - Autofluorescence Screen, Deisenroth Lab (AID 2284321); details: actives raise or lower the signal;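 also: compound fluorescence in the acceptor channel under 460 nm excitation flags autofluorescence artifacts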
Outline: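 Using three independent plate-reader runs, nominal 100 uM chemicals were checked for intrinsic fluorescence (ex 460 nm). DMSO defined the baseline for bidirectional fitting.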

[18] = tested on: SRD5A2 (gene 6716); test: CCTE_Deisenroth_5AR_NBTE_ratio: CCTE's 5alpha-reductase NanoBRET Target Engagement Assay - Ratio, Deisenroth Lab (AID 2284322); details: actives raise or lower the signal
Outline: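 Reverse-transfect HEK293T with pNLF1-C-SRD5A2, express 20 h. Pre-incubate cells with chemical 3 h (8-point series, 10 nM - 29.9 uM, duplicate). Add testosterone tracer, 2 h more. Add substrate/inhibitor, read donor and acceptor emission.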

[19] = CCTE_Mundy_HCI_iCellGluta_NOG_NeuronCount: CCTE's Neurite Outgrowth Assay in iCellGluta cells for Neuron Count, Mundy Lab (AID 2284340; active = hit-call score of the fitted dose curve at least 0.9, where 1 is the maximum;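 also: cells fixed about 48 h after compound addition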)
Outline: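 Neuron count read by automated high-content imaging of Hoechst 33342 and betaIII-tubulin/Alexa Fluor-488 labelling in human iPSC glutamatergic neurons. Activity fitted relative to DMSO.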

Measured: AC50

Chain of E-selectin (Homo sapiens) (P16581 whole entry, looked up): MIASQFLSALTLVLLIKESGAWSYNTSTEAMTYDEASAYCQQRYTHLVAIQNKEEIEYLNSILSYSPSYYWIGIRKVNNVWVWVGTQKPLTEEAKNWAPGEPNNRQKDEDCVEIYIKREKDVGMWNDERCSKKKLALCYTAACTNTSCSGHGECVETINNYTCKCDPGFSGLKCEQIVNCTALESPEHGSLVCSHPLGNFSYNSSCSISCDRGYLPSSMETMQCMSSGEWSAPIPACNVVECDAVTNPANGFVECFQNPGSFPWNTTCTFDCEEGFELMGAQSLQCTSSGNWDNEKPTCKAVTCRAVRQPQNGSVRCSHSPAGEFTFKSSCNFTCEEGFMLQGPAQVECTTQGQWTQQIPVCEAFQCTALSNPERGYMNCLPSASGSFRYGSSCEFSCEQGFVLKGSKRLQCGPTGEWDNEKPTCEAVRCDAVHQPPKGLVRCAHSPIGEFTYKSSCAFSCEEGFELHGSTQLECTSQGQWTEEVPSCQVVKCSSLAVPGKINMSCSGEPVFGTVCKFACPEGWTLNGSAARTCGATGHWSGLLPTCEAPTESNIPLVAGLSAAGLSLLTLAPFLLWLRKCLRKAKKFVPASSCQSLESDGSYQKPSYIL

OCC(F)(F)C(F)(F)C(F)(F)C(F)(F)C(F)(F)C(F)(F)CO
inactive: [1] | [2] | [3] | [4] | [5] | [6] | [7] | [8] | [9] | [10] | [12] | [13] | [14]
active: [11] 3.34 µM and 5.58 µM | [15] 11.2 µM

CC(C)Nc1ccc(NC(C)C)c2c1C(=O)c1ccccc1C2=O
active: [18] 3.06 µM
inactive: [16] | [17]

CCCCCCCCCc1ccc(OCCO)cc1
active: [16] 40.3 µM | [17] 19.1 µM | [18] 88.8 µM

NC(=O)C(F)(F)C(F)(F)C(F)(F)C(F)(F)C(F)(F)C(F)(F)C(F)(F)F
inactive: [1] | [2] | [3] | [4] | [5] | [6] | [7] | [8] | [9] | [10] | [11] | [12] | [13] | [14] | [19]
active: [15] 5.65 µM

CCN=C1C=CC(=C(c2ccc(N(CC)CC)cc2)c2ccc(N(CC)CC)cc2)c2ccccc21
active: [1] 5.67 µM and 5.38 µM | [2] 1.63 µM and 1.44 µM | [4] 1.9 µM and 1.77 µM | [6] 677 nM and 195 nM | [14] 1.16 µM and 1.01 µM | [16] 6.95 µM | [17] 2.24 µM | [18] 0.166 µM
inactive: [13]

CCOC(=O)CC(=O)C(F)(F)C(F)(F)F
inactive: [1] | [2] | [3] | [4] | [5] | [6] | [7] | [8] | [9] | [10] | [11] | [12] | [13] | [14]
active: [15] 49.8 µM

NC(O)(C(F)(F)F)C(F)(F)F
inactive: [1] | [2] | [3] | [4] | [5] | [6] | [7] | [8] | [9] | [10] | [11] | [12] | [13] | [14] | [19]
active: [14] 1.45 µM

O=C(F)C1(F)C(F)(F)C(F)(F)C(F)(F)C(F)(F)C1(F)F
inactive: [1] | [2] | [3] | [4] | [5] | [6] | [7] | [8] | [9] | [10] | [11] | [12] | [13] | [14] | [19]
active: [15] 32.9 µM
